This passage reports outcome and AC50 results from PubChem BioAssay (EPA / NIEHS).

Results filed as inconclusive are left out. Active and inactive are the calls of the source. The calls were made as follows: active = hit-call score of the fitted dose curve at least 0.9, where 1 is the maximum; inconclusive = response in the unintended direction; inactive = score below 0.9.

Chain of AR (gene 367) (P10275 whole entry, looked up): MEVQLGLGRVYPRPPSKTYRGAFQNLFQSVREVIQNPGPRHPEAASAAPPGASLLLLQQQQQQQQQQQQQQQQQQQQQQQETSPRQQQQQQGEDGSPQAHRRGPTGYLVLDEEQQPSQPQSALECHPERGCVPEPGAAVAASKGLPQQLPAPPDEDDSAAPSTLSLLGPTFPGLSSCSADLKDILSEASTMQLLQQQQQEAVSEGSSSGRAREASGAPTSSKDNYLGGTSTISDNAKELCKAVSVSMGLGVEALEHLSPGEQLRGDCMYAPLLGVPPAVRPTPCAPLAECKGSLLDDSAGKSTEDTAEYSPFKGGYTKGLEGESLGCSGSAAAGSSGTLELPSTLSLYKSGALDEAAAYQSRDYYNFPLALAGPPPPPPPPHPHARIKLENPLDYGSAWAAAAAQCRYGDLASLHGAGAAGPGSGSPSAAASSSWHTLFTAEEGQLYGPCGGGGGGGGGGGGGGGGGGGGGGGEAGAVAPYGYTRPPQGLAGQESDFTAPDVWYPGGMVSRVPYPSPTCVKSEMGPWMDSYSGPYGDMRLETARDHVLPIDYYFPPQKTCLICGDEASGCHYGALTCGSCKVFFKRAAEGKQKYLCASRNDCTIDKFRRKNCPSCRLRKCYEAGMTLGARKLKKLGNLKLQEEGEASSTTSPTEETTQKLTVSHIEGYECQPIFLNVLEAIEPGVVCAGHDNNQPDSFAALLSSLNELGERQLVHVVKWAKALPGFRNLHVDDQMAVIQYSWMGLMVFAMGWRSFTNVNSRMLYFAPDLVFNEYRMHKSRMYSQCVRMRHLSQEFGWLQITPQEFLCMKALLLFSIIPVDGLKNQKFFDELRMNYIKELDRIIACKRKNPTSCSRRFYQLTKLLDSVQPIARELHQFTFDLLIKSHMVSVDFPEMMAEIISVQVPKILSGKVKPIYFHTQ

Tested on in the first assay: not listed separately
The assay can be described thus: STM_H9_NormalizedViability: Cytotoxicity Assessment at 120 hours in the Stemina devTOX quickPredict H9 human embryonic stem cell (hESC)-based Assay (AID 2283784). In outline:
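Undifferentiated H9 hESCs kept pluripotent were exposed to compound, with media and chemical replaced every 24h. CellTiter-Fluor protease-substrate fluorescence was background-corrected and normalized per plate to the 0.1% DMSO vehicle; signal loss indicates reduced viability.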
For `CC(COCC(C)OC(=O)c1ccccc1)OC(=O)c1ccccc1` (stereo not drawn), the outcome was inactive.

Take `CCCCCCCCCC[N+](C)(C)[O-]`: the outcome was inactive.

Turning to `COC(=O)[C@H]1[C@H]2C[C@@H]3c4[nH]c5cc(OC)ccc5c4CCN3C[C@H]2C[C@@H](OC(=O)c2cc(OC)c(OC)c(OC)c2)[C@@H]1OC`, the outcome was inactive.

Take `N[C@@H](Cc1c[nH]c2ccccc12)C(=O)O`: the outcome was inactive.

As usually defined, the AC50 is the midpoint of the concentration-response curve, whichever way the signal moves. Consider `Nc1nc(Cl)nc2c1ncn2[C@H]1C[C@H](O)[C@@H](CO)O1`, for which the AC50 is 0.902 µM (active).

In the case of `NC(=Nc1ccccc1)Nc1ccccc1`, the result was inactive.

A further assay addresses AR (gene 367) (UniProt P10275). The assay is described as follows: ACEA_AR_antagonist_80hr: ACEA Biosciences xCELLigence Real-Time Cell Analysis on Androgen Receptor Antagonism for Proliferation (AID 2283787).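 Also: 22Rv1 human prostate cancer cells with growth followed by electrical impedance; hits lower the impedance growth signal relative to DMSO.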 In outline: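 Impedance readout (RT-CES), 80 h post-dose; loss-of-signal vs DMSO baseline. 22Rv1 cells in assay medium. Compounds: 8-pt 1:4 series, max 100 uM final, up to 0.5% DMSO; n = 2.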
Consider `CCC(C)N(C)C(=O)c1cc2ccccc2c(-c2ccccc2Cl)n1` (stereo not drawn), for which the AC50 was 46.4 µM (active).

For `NCCOCCOCCN`, the outcome was inactive.

Regarding `O=Cc1ccccc1C=O`, the AC50 is 83 µM (active).

As for `Cc1ccc(-c2cc(C(F)(F)F)nn2-c2ccc(S(N)(=O)=O)cc2)cc1`, the half-maximal activity concentration (AC50) was 12.7 µM (active).

For the compound `O=C(Oc1ccccc1)c1cccc(C(=O)Oc2ccccc2)c1`, the outcome was inactive.

Take `Nc1nc(=S)c2[nH]cnc2[nH]1`: the concentration at half-maximal activity (AC50) is 0.198 µM (active).

For the compound `CC(C)OC(=O)C(C)(C)Oc1ccc(C(=O)c2ccc(Cl)cc2)cc1`, the AC50 was 53.4 µM (active).

As to `CSc1ccc(Oc2ccc(S(N)(=O)=O)cc2CN(C)C)cc1C`, the AC50 is 62.4 µM (active).

Consider `Cc1c(C)c2c(c(C)c1O)CCC(C)(COc1ccc(CC3SC(=O)NC3=O)cc1)O2` (stereo not drawn), for which the AC50 is 55.8 µM (active).

`O=C1OC(c2ccc(O)cc2)(c2ccc(O)cc2)c2ccccc21`: the AC50 was 20.6 µM (active).

For `CCCCCCCCCC[N+](C)(C)[O-]`, the compound was called inactive.

For `Cc1cc(SC2=C(O)C[C@@](CCc3ccc(N)cc3)(C(C)C)OC2=O)c(C(C)(C)C)cc1CO`, the AC50 is 68.9 µM (active).
